Rows were chosen to be rich in hits. Some 7.3% of all compounds tested hit in one or more screens of this group.
Rab9 promoter act = activators of Rab9 promoter; Huh7 Rab9 promoter-luciferase reporter, luminescence, 24 h; Potency, µM (top dose mostly 9.22 µM), without a hit: top-dose activation, negative = inhibition, hits mostly activators; 2.8% of 320,000 active; AID 485297; further: % of control where 0% means no effect; nearly all actives have a fitted effect of over 60% in size
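Huh7 cells stably carrying a Rab9 promoter-luciferase reporter, 1500 cells per well in OP-MEM I with 10% FBS, treated with compound 24 hours at 37C. Luciferase activity read by luminescence after 10 minutes with Amplite reagent.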
SMN2 splice enh = enhancers of SMN2 splice variant expression. HEK293 SMN2-luciferase splicing reporter, luminescence, 30-36 h. Potency, µM (doses to about 46.1 µM), for the others: at the highest dose activity change, positive = activation, usual class: activators. 2.8% of 210,000 active. AID 1458; further: % of control where 0% means no effect; nearly all actives have a fitted effect of over 55% in size
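HEK293 cells carry an SMN2 […]–luciferase reporter in which exon 7 inclusion puts luciferase in frame. Cells were plated 10-12 h before compound addition, then incubated 30-36 h at 37C. ONE-Glo luminescence was read; sodium butyrate at 4.5 mM final served as control.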
KinaseGlo FLuc = counter-screen: inhibitors of Kinase-Glo firefly luciferase; Q27757; Kinase-Glo luciferase, ATP luminescence, 8 min; Potency, µM (series often up to 38.3 µM), for the others: at the top dose activity change, negative = inhibition, most hits filed as inhibitors; 0.28% of 200,000 active; further: on the % scale 0 is the no-effect control and ±100 the full control effect; nearly all actives have a fitted effect of over 60% in size
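Light output from Kinase-Glo luciferase with luciferin and 10 uM ATP in 50 mM imidazole pH 7.2, KCl, MgCl2, Tween 20, BSA; compound pin-delivered, 8-min ambient incubation, then luminescence read.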
NPC1 promoter act = activates the NPC1 promoter | Huh7 NPC1 promoter luciferase reporter, 24 h | Potency, µM (doses to about 9.22 µM), without a hit: at the highest dose activation, hits mostly activators | 2.4% of 320,000 active; further: % of control where 0% means no effect; nearly all actives have a fitted effect of over 60% in size
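NPC1 promoter–luciferase Huh7 cells; 24 h compound; luminescence.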
FLuc modulator = firefly luciferase modulation, counter-screen for miR-21 project | P08659 | purified FLuc, Km substrates, luminescence inhibition | Potency, µM (highest dose often 57.5 µM), inactives show at the highest dose activity change, negative = inhibition, usual class: inhibitors | 6.9% of 360,000 active | AID 588342;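 further: plate controls were vehicle for no effect and reference inhibitor for full effect; nearly all actives have a fitted effect of over 55% in size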
Target sequence (P08659 whole entry, looked up): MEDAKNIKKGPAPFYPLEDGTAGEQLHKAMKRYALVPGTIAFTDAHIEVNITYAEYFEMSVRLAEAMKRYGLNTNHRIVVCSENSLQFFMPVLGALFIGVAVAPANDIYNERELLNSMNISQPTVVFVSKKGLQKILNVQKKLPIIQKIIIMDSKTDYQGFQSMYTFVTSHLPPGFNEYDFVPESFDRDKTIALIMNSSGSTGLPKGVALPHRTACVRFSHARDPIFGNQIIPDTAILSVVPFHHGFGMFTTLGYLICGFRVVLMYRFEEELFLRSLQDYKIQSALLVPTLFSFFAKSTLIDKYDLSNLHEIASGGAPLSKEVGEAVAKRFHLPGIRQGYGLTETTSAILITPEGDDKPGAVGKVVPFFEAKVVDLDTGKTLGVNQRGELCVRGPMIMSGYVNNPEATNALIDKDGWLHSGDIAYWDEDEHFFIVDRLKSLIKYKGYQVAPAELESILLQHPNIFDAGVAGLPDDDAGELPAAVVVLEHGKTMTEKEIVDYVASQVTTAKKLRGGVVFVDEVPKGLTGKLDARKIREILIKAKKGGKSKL
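Purified P. pyralis luciferase (10nM final) with 10uM D-luciferin and 10uM ATP (Km levels) in 50mM Tris acetate pH 7.5, 10mM Mg acetate, 0.01% Tween-20, 0.05% BSA; qHTS 6-point titration, ~60 µM downward; luminescence read.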
ELG1 genotox = induces genotoxicity in HEK293T cells with luciferase-tagged ELG1. 1.3% of 330,000 active. HEK293T ELG1-luciferase reporter, luminescence, 16 h. Potency, µM (series often up to 46 µM), without a hit: top-dose activity change, positive = activation, actives largely listed as activators. AID 504466; further: % of control where 0% means no effect; nearly all actives have a fitted effect of over 60% in size
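HEK293T cells expressing luciferase-tagged ELG1 were exposed to compound or DMSO vehicle for 16 hr at 37 °C and 5% CO2. Luciferase activity was then measured with ONE-Glo after 30 min at room temperature.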
Starred values were filed as active, the others as inactive; ? = inconclusive; . = no result shown; [ ] = dose if it differs, or a comment. The call rests on the fitted dose curve; in most records, active means well fitted curve in the direction sought with a large enough effect; inconclusive means small, poorly fitted or top-dose-only effect, or another doubt; inactive means no such curve, though single readings can be large; an effect the other way counts as inactive or inconclusive. Potency means the concentration at half of the fitted maximal effect.

SMILES	Rab9 promoter act	SMN2 splice enh	KinaseGlo FLuc	NPC1 promoter act	FLuc modulator	ELG1 genotox
CC(C)Sc1nsc2nc(=O)c(/C=C3\C=Nc4ccccc43)c(N)n12	-2%	1%	1%	-1%	24µM*	0%
CCOC(=O)/C(C#N)=C/c1ccc(-c2ccsc2C(=O)OC)o1	2.5µM*	6%	-9%	?	-18%	16%
N#C/C(=C\c1ccc(-c2nc3ccccc3s2)o1)C(N)=O	?	.	.	3.2µM*	2.7µM*	18%
Cc1cccc(NC(=O)c2ccccc2NC(=O)C2CCCCC2)c1C	-2%	-1%	-2%	2%	17µM*	?
CN=Cc1nc(-c2ccccc2)oc1O	2.5µM*	11µM*	-9%	3.5µM*	17µM*	?
O=C1CCS/C(=N\N=C\c2ccc(Cl)cc2Cl)N1	?	.	.	?	19µM*	?
Cc1cc2c(s1)c1cnn(-c3ccccc3)c(=O)c1n2C	?	.	.	15%	6.7µM*	-1%
O=C(Nc1ccccc1)C1CCCCC1	-2%	.	1%	-1%	-1%	0%
N#Cc1c(SCC(=O)Nc2nc3ccccc3s2)sc2c(O)cc(=O)[nH]c12	17%	.	.	1%	2.4µM*	1%
CC(On1c(-c2ccccc2)nc2ccc(Cl)cc21)C(=O)O (centres undefined)	9%	8%	2%	-3%	?	6%
COc1ccccc1C(=O)Oc1c(Sc2ccccc2)c(C)nn1C(C)(C)C	.	-8%	.	.	-1%	.
N#Cc1cc2c(OCC(O)CN3CCN(C(c4ccccc4)c4ccccc4)CC3)cccc2[nH]1 (centres undefined)	.	-4%	.	.	.	.
O=C(/C=C/c1ccccc1)NC1CCSC1=O (centres undefined)	21%	16µM*	-5%	25%	?	12%
O=S(=O)(c1ccc(Br)cc1)c1nc(-c2ccco2)oc1SCc1ccccc1Cl	.	20%	.	.	0%	.
Cc1ccc(-c2cc3nc(C)cc(NCc4ccco4)n3n2)cc1	17%	13µM*	-14%	2.8µM*	2.4µM*	4.1µM*
Cc1ccc(-n2[nH]c(C)c(C=Nc3ccc(S(=O)(=O)Nc4nccs4)cc3)c2=O)cc1	-2%	17%	?	-1%	?	4%
COc1ccc(-c2cc(C(=O)N/N=C/c3cccnc3)c3cc(C)cc(C)c3n2)cc1	-2%	.	.	-7%	7.6µM*	-5%
O=c1c(-c2ccc(O)cc2)coc2cc(O)ccc12	10µM*	13µM*	-7%	9.2µM*	.	.
CCn1cc(S(=O)(=O)c2ccccc2)c(=O)c2cc(F)c(N3CCCCCC3)cc21	.	.	.	.	-8%	.
COc1ccc(CCNc2nc(SCc3ccccc3Cl)nc3ccccc23)cc1OC	.	.	.	.	-1%	.
CCCCCSc1nnc2c(n1)OC(c1ccc(C)s1)N(C(C)=O)c1ccccc1-2 (centres undefined)	.	?	.	.	3%	.
CC(=O)Nc1ccc(C(=O)COC(=O)C2CCCCC2)c(F)c1	2%	.	.	2%	0.67µM*	6%
CCOc1cc(/C=N/Nc2nc(-c3cccs3)c(NC(C)=O)s2)ccc1O	1%	.	.	-1%	27µM*	1%
COc1ccc(Cn2c(=O)c3oc4ccccc4c3n(Cc3cccc(C(F)(F)F)c3)c2=O)cc1	.	.	.	.	0%	.
CN(Cc1ccccc1)S(=O)(=O)c1ccc2[nH]cc(C(=O)NCC3CCCO3)c(=O)c2c1 (centres undefined)	2.8µM*	12%	-2%	3.2µM*	11µM*	?
SMILES	Rab9 promoter act	SMN2 splice enh	KinaseGlo FLuc	NPC1 promoter act	FLuc modulator	ELG1 genotox
Cc1ccc(C(=O)O)cc1Nc1nc2ccccc2n2nnnc12	.	?	.	.	17µM*	.
Cc1ccc(O)c(NC(=O)c2ccc3c(c2)C(=O)N(Cc2cccnc2)C3=O)c1	-1%	.	.	1%	1.9µM*	8%
COc1ccc(-c2cc(C(=O)N3CCCC(C(F)(F)F)C3)c3ccccc3n2)cc1 (centres undefined)	-7%	.	.	-1%	6µM*	-6%
O=C(Nc1nnc(S(=O)(=O)N2CCCc3ccccc32)s1)c1ccc(Cl)cc1	.	.	.	.	2%	.
Clc1ccc2[nH]c(-c3ccccc3)cc2c1	2.5µM*	?	8%	3.2µM*	11µM*	?
COC(=O)c1c(-n2c(C)cc(C=O)c2C)sc2c1CCCC2	2%	-21%	-9%	-4%	12µM*	1%
Cc1ccc(C(=O)OCc2cc3ccccc3[nH]c2=O)cc1	-5%	17%	-1%	0%	3%	2%
COc1ccc(-c2noc(CSc3nnc(-c4ccncc4)n3-c3ccc(C)c(C)c3)n2)cc1	.	-4%	.	.	-1%	.
O=C(/C=C/c1ccc2c(c1)OCO2)Nc1nc(-c2ccccc2)cs1	-2%	-62%	1%	-4%	3µM*	-6%
N#CC1CC(c2ccccc2)Nc2cc(Cl)ccc2N1 (centres undefined)	26%	.	.	15%	11µM*	15%
CC(=O)Nc1cccc(-c2csc(Nc3ncccn3)n2)c1	1.6µM*	3.5µM*	-8%	3.2µM*	2.1µM*	?
O=C(N/N=C/c1c[nH]c2ccccc12)c1ccc(Br)cc1	?	.	.	26%	6.7µM*	?
Cc1nn(-c2ccc(Cl)cc2)c2nc(-c3cccnc3)cc(C(F)(F)F)c12	.	5%	.	.	-5%	.
COc1cccc(CNC(=O)c2cc(S(=O)(=O)N3CCCCC3)cn2C)c1	.	.	.	.	-3%	.
N#Cc1c(-c2ccccc2Cl)noc1/C=C/Nc1ccc(C(=O)O)cc1	6%	.	-19%	5%	24µM*	11%
CCc1cnc2c(c1SCC(=O)NCc1ccc(F)cc1)c(=O)n(C)c(=O)n2C	.	.	.	.	-7%	.
CC(C)c1cc(C(=O)Nc2cccnc2)no1	2.8µM*	35µM*	?	4µM*	-2%[2.3 µM]	?
O=C(NC1(C(F)(F)F)N=C(c2ccccc2)N(Cc2ccccc2)C1=O)c1ccc(F)cc1 (centres undefined)	.	-4%	.	.	-10%	.
COc1ccc(-c2nc3n(n2)C(c2ccc(OC)cc2)C(C(=O)Nc2cccnc2)=C(C)N3)cc1 (centres undefined)	.	-9%	.	.	-1%	.
CCCCOc1ccc(-c2csc(N)n2)cc1[N+](=O)[O-]	2.8µM*	13µM*	-1%	2.5µM*	3.8µM*	?
O=C(Nc1ccc2c(c1)CCC2)c1ccccc1Br	1.6µM*	.	-6%	1.6µM*	4.8µM*	2.3µM*
Cc1scc(C(=O)N/N=C/c2ccc([N+](=O)[O-])o2)c1C	-31%	.	.	-20%	-22%	-15%
Fc1ccccc1-n1ncc2c1ncn1nc(-c3ccccc3Cl)nc21	.	5%	.	.	0.95µM*	.
O=C(NCCc1ccccc1)c1ccc2c(c1)OCO2	?	.	.	?	0.54µM*	?

Bioassay records (PubChem BioAssay)
